Unmarked numbers belong to inactive results. Records with an inconclusive call do not appear. The source made the active and inactive calls. Unless noted, calls follow the shape of the dose curve; as a rule, active = well fitted curve in the direction sought with a large enough effect in the repeat runs; inconclusive = weak or mixed curves; inactive = no such curve, though single readings can be large; an effect the other way counts as inactive or inconclusive.

A short description of assay [1]: qHTS assay to identify small molecule agonists of H2AX (AID 1224845; active = well fitted activation curve with a large enough effect in the signal ratio in the repeat runs, not every such curve was filed as active; the % refers to the signal ratio). The procedure, abridged:
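Wild-type CHO-K1 cells plated overnight, then exposed 3 hr at 37C to compounds at 15 concentrations (0.76% DMSO). Lysed, then HTRF anti-pH2AX(S139)-cryptate/anti-H2AX-d2 detection after 24 hr at room temperature; emissions 665 and 620 nm.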

A short description of assay [2]: qHTS assay to identify small molecule agonists of H2AX - cell viability counter screen (AID 1224847; calls by dose curve; also: top concentration of the series differs between compounds; nearly all actives have a fitted effect of over 30% in size). In outline:
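Compounds tested at 15 concentrations were incubated 3 hr at 37C with wild-type CHO-K1 cells; cellular ATP-based luminescence (CellTiter-Glo) indicated viability.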

Assay [3] in a line: qHTS RealTime-Glo MT Cell Viability Assay in HepG2 cells - 24 hour (AID 1224867). Also: nearly all actives have a fitted effect of over 50% in size. In outline:
(§1)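 Cells + NanoLuc/prosubstrate dispensed (600 cells/well) → 5 h at 37 C/5% CO2 → compounds in DMSO transferred → 40 h incubation at 37 C, luminescence read at 0, 8, 16, 24, 32, 40 h.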

A short description of assay [4]: qHTS RealTime-Glo MT Cell Viability Assay in HEK293 cells - 32 hour (AID 1224868). Also: top concentration of the series differs between compounds; nearly all actives have a fitted effect of over 50% in size. In outline: (§2)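 Tox21 10K qHTS, HEK293, 600 cells/well, RealTime-Glo reagent co-dispensed with cells; 5 h preincubation, compound by pintool, 37 C, luminescence at 0–40 h.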
A short description of assay [5]: A CellTox Green Cytotoxicity Assay to monitor cytotoxicity in HEK293 cells - 0 hour (AID 1224869). Also: nearly all actives have a fitted effect of over 50% in size. In outline:
(§3)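 Nonlytic real-time cytotoxicity: HEK293 + CellTox Green reagent plated, 5 h preincubation, pintool compound addition (23 nL in DMSO), 37 C for 40 h, fluorescence measured at successive time points.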

Assay [6] is described as follows: A CellTox Green Cytotoxicity Assay to monitor cytotoxicity in HEK293 cells - 40 hour (AID 1224871). Also: nearly all actives have a fitted effect of over 45% in size. In outline:
as §3

A short description of assay [7]: qHTS RealTime-Glo MT Cell Viability Assay in HEK293 cells - 16 hour (AID 1224872). Also: top concentration of the series differs between compounds; nearly all actives have a fitted effect of over 50% in size. In outline: as §2
The nature of assay [8]: qHTS RealTime-Glo MT Cell Viability Assay in HepG2 cells - 8 hour (AID 1224873). Also: nearly all actives have a fitted effect of over 55% in size. In outline:
(§4)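 HepG2 cells mixed with RealTime-Glo MT reagents (NanoLuc plus cell-permeant prosubstrate) were seeded at 600 cells/well, incubated 5 h at 37 C/5% CO2, then pinned with compounds in DMSO; nonlytic luminescence tracked viability during 40 h treatment.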

Assay [9] in a line: qHTS RealTime-Glo MT Cell Viability Assay in HEK293 cells - 40 hour (AID 1224874). Also: nearly all actives have a fitted effect of over 50% in size. The note with it: RealTime-Glo luminescence; max response: active compounds read low. The procedure, abridged:
(§5)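 Cells were seeded together with NanoLuc luciferase and a prosubstrate that viable cells reduce to a luciferase substrate. After a 5 h incubation at 37 C/5% CO2, compounds were added and luminescence was measured repeatedly during 40 h of treatment.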

Assay [10] is described as follows: A CellTox Green Cytotoxicity Assay to monitor cytotoxicity in HEK293 cells - 24 hour (AID 1224875). Also: series mostly up to about 77 µM; nearly all actives have a fitted effect of over 45% in size. The procedure, abridged: as §3
Assay [11] is described as follows: A CellTox Green Cytotoxicity Assay to monitor cytotoxicity in HepG2 cells - 16 hour (AID 1224876). Also: nearly all actives have a fitted effect of over 45% in size. In outline: (§6)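 Read-out is fluorescence of a cyanine dye excluded from live cells that stains DNA of dead HepG2 cells, with signal proportional to cytotoxicity. Plates were read at 0, 8, 16, 24, 32 and 40 h after compound addition.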
The nature of assay [12]: qHTS RealTime-Glo MT Cell Viability Assay in HepG2 cells - 32 hour (AID 1224877). Also: nearly all actives have a fitted effect of over 55% in size. In outline: as §1
Assay [13] in a line: A CellTox Green Cytotoxicity Assay to monitor cytotoxicity in HepG2 cells - 24 hour (AID 1224878). Also: nearly all actives have a fitted effect of over 45% in size. In outline: as §6
Assay [14] is described as follows: A CellTox Green Cytotoxicity Assay to monitor cytotoxicity in HepG2 cells - 40 hour (AID 1224879). Also: nearly all actives have a fitted effect of over 40% in size. In outline: as §6
Assay [15] can be described thus: qHTS RealTime-Glo MT Cell Viability Assay in HEK293 cells - 0 hour (AID 1224880). The procedure, abridged:
as §5

Assay [16] can be described thus: A CellTox Green Cytotoxicity Assay to monitor cytotoxicity in HEK293 cells - 32 hour (AID 1224881). Also: nearly all actives have a fitted effect of over 40% in size. In outline:
as §3

Assay [17] can be described thus: qHTS RealTime-Glo MT Cell Viability Assay in HepG2 cells - 40 hour (AID 1224870). Also: nearly all actives have a fitted effect of over 50% in size. Also: potency is read from the fitted curve at half-maximal effect. In outline: as §4
Assay [18] can be described thus: qHTS assay to identify small molecule agonists of the hypoxia (HIF-1) signaling pathway (AID 1224846; active = well fitted activation curve with a large enough effect in the signal ratio in the repeat runs, not every such curve was filed as active; the % refers to the signal ratio). The procedure, abridged:
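Cell line: CellSensor HRE-bla ME-180; 2,000 cells/well; 0.5% dialyzed FBS; 5 h preincubation; DMSO compound pin transfer; 17 h, 37C, 5% CO2; CCF4-AM added; bla FRET signal scored for activation.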

A short description of assay [19]: qHTS assay to identify small molecule antagonists of the estrogen related receptor (ERR) signaling pathway from Tox21 library (AID 1224848). Also: nearly all actives have a fitted effect of over 50% in size. In outline:
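Screening used an ERR reporter line supplied by NTP, exposed for 18 h at 37 C to library compounds delivered in DMSO. Signal was luciferase luminescence developed with ONE-Glo at room temperature for 30 min.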

The nature of assay [20]: qHTS assay to identify small molecule agonists of the estrogen related receptor (ERR) signaling pathway from Tox21 library (AID 1224849; calls by dose curve; also: nearly all actives have a fitted effect of over 15% in size). In outline: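 ERR cells, 6 h pre-incubation 37 C/5% CO2; cpd in DMSO pinned; 18 h 37 C; ONE-Glo added, 30 min RT; luminescence read. Agonist mode, qHTS.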
% is scaled to controls: 0 for no effect and ±100 for the full control effect.

Take `CCC(C)(CN(C)C)OC(=O)c1ccccc1` (configuration not stated): the Potency result in assay [1], in [4], in assay [6], in assay [7], in [12] and in assay [14] was “inactive” throughout. For the same molecule, the Potency result in [15] was “inactive”. Moreover, the call in assay [2], in [3], in assay [5], in assay [8], in assay [10] and in assay [11] was inactive. Moreover, the molecule was classed as inactive in assay [13] and in [16]. In addition, in assay [9], the max response was 12.1%.
Take `Cc1c(N)c(=O)n(-c2ccccc2)n1C`: the Potency entry in [1], in assay [4], in [17], in [6], in [7] and in [12] was “inactive” each time. For the same molecule, in assay [15], the Potency entry was “inactive”. For the same molecule, the call in assay [2], in assay [3], in assay [5], in assay [8], in assay [10] and in assay [16] was inactive. The max response in [9] was -5.41%.
Regarding `C[N+]1(C)[C@@H]2CC(OC(=O)[C@H](CO)c3ccccc3)C[C@H]1[C@@H]1O[C@@H]12` (some centres not stated), the Potency result in assay [1], in [6] and in assay [14] was “inactive” each time. Further, the outcome in [2], in [5], in [10], in assay [11], in [13] and in assay [16] was inactive.
Take `CCOC(=O)c1cnc2c(cnn2CC)c1NN=C(C)C`: the Potency result in assay [1], in assay [4], in assay [17], in assay [7], in assay [12] and in assay [14] was “inactive” throughout. The Potency result in [15] was “inactive”. Besides, the call in assay [2], in [3], in assay [5], in assay [8], in [11] and in assay [13] was inactive. Besides, the call in assay [16] was inactive. Besides, the max response in assay [9] was -11.3%.
`O=CN(CCO)CCO`: the outcome in assay [18], in assay [2], in assay [20], in assay [3], in assay [5] and in assay [8] was inactive. Besides, the molecule was classed as inactive in assay [10], in assay [11], in [13] and in assay [16]. Also, the Potency entry in [19], in [4], in assay [17], in [6], in assay [7] and in assay [12] was “inactive” each time. In assay [15], the Potency result was “inactive”. Further, the max response in assay [9] is -0.597%.
For the molecule `CCOC(=O)c1ccccc1`, the outcome in assay [18], in assay [2], in assay [20], in assay [3], in assay [5] and in assay [8] was inactive. The call in [11], in [13] and in assay [16] was inactive. For the same molecule, the Potency result in assay [19], in [4], in assay [17], in assay [6], in assay [7] and in [12] was “inactive” in each case. The Potency result in [14] and in [15] was “inactive” in each case. The max response in [9] was -0.292%.
Take `COc1cc(-c2ccc(=O)[nH]n2)ccc1OC(F)F`: the Potency result in assay [1], in assay [4], in assay [6], in [7], in [12] and in [14] was “inactive” in each case. Moreover, the Potency entry in assay [15] is “inactive”. In addition, the molecule was classed as inactive in assay [2], in assay [3], in assay [5], in assay [8], in assay [11] and in [13]. Moreover, the call in [16] was inactive. In addition, the max response in assay [9] is -5.19%.
`CCC1C(=O)OCC1Cc1cncn1C` (configuration not stated): the Potency entry in assay [1], in [4], in assay [17], in assay [6], in assay [7] and in assay [12] was “inactive” each time. For the same molecule, the Potency result in assay [14] and in assay [15] was “inactive” in each case. Further, the molecule was classed as inactive in assay [2], in assay [5], in [8], in [10], in [11] and in assay [13]. The call in [16] was inactive. Further, the max response in [9] was 0.511%.
For the molecule `CO[C@@]1(NC(=O)C(C(=O)O)c2ccc(O)cc2)C(=O)N2C(C(=O)O)=C(CSc3nnnn3C)CO[C@@H]21` (some centres not stated), the Potency result in assay [1], in [19], in [4], in assay [17], in assay [6] and in assay [7] was “inactive” throughout. The Potency entry in assay [12], in assay [14] and in assay [15] was “inactive” each time. The molecule was classed as inactive in assay [20], in assay [3], in assay [5], in assay [8], in [11] and in [13]. Besides, the molecule was classed as inactive in assay [16]. Also, the max response in assay [9] was 11.1%.
`CC[N+](CC)(CC)CCOc1cccc(OCC[N+](CC)(CC)CC)c1OCC[N+](CC)(CC)CC`: the Potency result in [1], in assay [4], in assay [6], in [7], in assay [14] and in assay [15] was “inactive” throughout. Besides, the molecule was called inactive in [2], in assay [5], in [8], in assay [10], in assay [11] and in assay [13]. In addition, the call in assay [16] was inactive. Besides, in assay [17], the Potency is 23.9 µM (active). Besides, in assay [9], the max response was 2.7%.
Consider `O=S(=O)(O)c1cccc2ccccc12`, for which the call in assay [18], in assay [2], in [20], in [5], in assay [8] and in [10] was inactive. The result in assay [11], in [13] and in assay [16] was inactive. The Potency result in assay [19], in assay [4], in assay [17], in [6], in assay [7] and in assay [12] was “inactive” in each case. For the same molecule, the Potency entry in assay [14] and in [15] was “inactive” throughout. Moreover, the max response in assay [9] is 14.6%.
Take `CC1=C(C/C=C(\C)CCC[C@H](C)CCC[C@H](C)CCCC(C)C)C(=O)c2ccccc2C1=O`: the molecule was called inactive in [18], in assay [2], in [20], in [3], in assay [5] and in assay [8]. The molecule was called inactive in assay [10], in [11] and in assay [16]. The Potency entry in assay [19], in assay [17], in assay [6], in assay [12] and in [14] was “inactive” throughout.
Turning to `Clc1cc(Cl)cc(Cl)c1`, the molecule was called inactive in assay [18], in assay [2], in assay [20], in assay [3], in assay [5] and in [8]. For the same molecule, the outcome in [11], in assay [13] and in [16] was inactive. The Potency entry in assay [19], in [4], in assay [17], in [6], in assay [7] and in assay [12] was “inactive” throughout. Also, in assay [15], the Potency result was “inactive”. Moreover, in assay [9], the max response was 12.7%.
